According to PubChem BioAssay (Tox21):
Records with an inconclusive call do not appear. Calls of active or inactive are those of the source. The call rests on the fitted dose curve.

Molecular target: Acetylcholinesterase (Homo sapiens) (UniProt P22303)
Experiment: Acetylcholinesterase (AChE) small molecule antagonists: fluorescence cell-based qHTS assay (AID 1347398); further: nearly all actives have a fitted effect of over 50% in size; further: potency means the concentration at half of the fitted maximal effect
Conditions: SH-SY5Y cells; Potency: AChE activity; outcome: AChE activity; series mostly up to 115 µM; activity change, negative = inhibition: at the top concentration
Summary of the method: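 Using neuroblastoma SH-SY5Y cells as the enzyme source, test chemicals are preincubated 30 min at 37 C; AChE-driven acetylthiocholine cleavage is then quantified by thiocholine-dependent Thiolite Green fluorescence after 40 min at room temperature.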
On the % scale 0 is the no-effect control and ±100 the full control effect.

Chain of Acetylcholinesterase (Homo sapiens) (P22303 whole entry, looked up): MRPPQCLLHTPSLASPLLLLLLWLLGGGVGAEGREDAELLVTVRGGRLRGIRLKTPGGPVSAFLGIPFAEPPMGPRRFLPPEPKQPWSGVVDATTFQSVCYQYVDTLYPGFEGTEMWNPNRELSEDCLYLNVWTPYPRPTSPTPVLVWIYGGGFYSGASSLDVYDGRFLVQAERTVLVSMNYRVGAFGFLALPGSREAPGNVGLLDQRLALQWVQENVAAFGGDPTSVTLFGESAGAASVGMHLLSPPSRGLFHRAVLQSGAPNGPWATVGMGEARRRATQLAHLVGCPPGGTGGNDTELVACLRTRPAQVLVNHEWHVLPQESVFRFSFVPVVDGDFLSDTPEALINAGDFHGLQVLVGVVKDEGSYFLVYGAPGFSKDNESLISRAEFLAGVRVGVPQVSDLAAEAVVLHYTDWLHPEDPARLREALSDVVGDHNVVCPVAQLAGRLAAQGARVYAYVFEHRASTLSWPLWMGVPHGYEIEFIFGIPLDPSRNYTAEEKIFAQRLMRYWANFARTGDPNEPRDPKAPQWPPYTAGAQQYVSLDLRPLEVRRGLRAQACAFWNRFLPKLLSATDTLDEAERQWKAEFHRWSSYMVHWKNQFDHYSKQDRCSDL

Structure (SMILES) | activity change, negative = inhibition | Potency
COCCOCCOCCOC | 7.86% (inactive) | 
OCCSc1ccccc1 | 0.165% (inactive) | 
CC(O)C#CC(C)O (centres undefined) | 6.4% (inactive) | 
CO[C@H]1C=CO[C@@]2(C)Oc3c(C)c(O)c4c(O)c(c(/C=N/N5CCN(C)CC5)c(O)c4c3C2=O)NC(=O)/C(C)=C\C=C[C@H](C)[C@H](O)[C@@H](C)[C@@H](O)[C@@H](C)[C@H](OC(C)=O)[C@@H]1C |  | inactive
Cc1cc(NC(=O)C2=C(O)c3ccccc3S(=O)(=O)N2C)no1 | 1.52% [at 53.7 µM] (inactive) | 
Nc1c(I)cc(I)c(C(=O)N(CCC(=O)O)c2ccccc2)c1I | 3.97% [at 53.7 µM] (inactive) | 
O=C(c1ccccc1)c1ccc(O)cc1 | 4.87% (inactive) | 
COc1ccc(Nc2ccccc2)c(C)c1 |  | inactive
C[C@]12CCC(=O)C=C1CC[C@H]1[C@@H]3CC[C@](O)(C(=O)CO)[C@@]3(C)C[C@H](O)[C@@]12F | -0.524% [at 53.7 µM] (inactive) | 
CC(C)Cn1cnc2c1c(=O)n(C)c(=O)n2C | 2.75% [at 53.7 µM] (inactive) | 
CCCCC(CC)COP(=O)(O)OCC(CC)CCCC (centres undefined) | -29.1% (inactive) | 
O=C(O)[C@H](O)[C@@H](O)[C@H](O)[C@H](O)CO |  | inactive
COc1cc(C=O)ccc1OC(=O)C(C)C | -1.37% (inactive) | 
O=c1[nH]c(=O)c2cn[nH]c2[nH]1 | 2.11% (inactive) | 
CN1C[C@H](C(=O)N[C@]2(C)O[C@@]3(O)[C@@H]4CCCN4C(=O)[C@H](Cc4ccccc4)N3C2=O)C[C@@H]2c3cccc4[nH]cc(c34)C[C@H]21 |  | 8.71 µM (active)
OC[C@]1(O)OC[C@@H](O)[C@H](O)[C@@H]1O |  | inactive
O=C(O)P(=O)(O)O | 4.12% [at 53.7 µM] (inactive) | 
c1ccc2c(c1)CCc1ccccc1N2 |  | inactive
CC1(C)C(=O)N(Cl)C(=O)N1Cl |  | inactive

Molecular target: Acetylcholinesterase (Homo sapiens) (UniProt P22303)
Experiment: Acetylcholinesterase (AChE) small molecule antagonists: enzyme-based qHTS assay with human liver microsomes (AID 1347399); further: nearly all actives have a fitted effect of over 60% in size
Conditions: Potency: qHTS inhibition; outcome: qHTS inhibition; series mostly up to 115 µM; activity change, negative = inhibition: at the top concentration
Summary of the method: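 Recombinant human AChE (50 mU/mL in the enzyme mix) and human liver microsomes (0.25 mg/mL final) were preincubated with compound and NADPH (0.25 mg/mL final) for 30 min at 37 C. Acetylthiocholine/DTNB was then added; thiocholine was read colorimetrically after 10 min at room temperature.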

Structure (SMILES) | Potency | activity change, negative = inhibition
Nc1cc([N+](=O)[O-])ccc1O | inactive | 
CC(C)(C)c1ccc(CCC=O)cc1 |  | -0.917% (inactive)
CCCCC(CC)COC(C)=O (centres undefined) | inactive | 
O[C@@H](COc1cccc2ncccc12)CN1CCN(C2c3ccccc3[C@@H]3[C@H](c4ccccc42)C3(F)F)CC1 (some centres undefined) |  | 4.29% [at 53 µM] (inactive)
COc1ccc2c(c1)c(CC(=O)O)c(C)n2C(=O)c1ccc(Cl)cc1 | inactive | 
CC(=O)OC(C)C | inactive | 
CC(C)=CCC/C(C)=C/C=O | inactive | 
O=S(=O)(O)c1cccc2ccccc12 |  | -0.0035% (inactive)
Cc1c(F)c(N2CCNC(C)C2)cc2c1c(=O)c(C(=O)O)cn2C1CC1 (centres undefined) |  | -1.75% [at 53 µM] (inactive)
CCCC(C)C(=O)O (centres undefined) |  | -0.991% (inactive)
C[C@]12CC[C@@H]3c4ccc(O)cc4CC[C@H]3[C@@H]1CC[C@H]2O | inactive | 
C=C1C[C@H]2[C@@H]3C=C(C)C4=CC(=O)CC[C@]4(C)[C@H]3CC[C@]2(C)[C@@]1(OC(C)=O)C(C)=O | inactive | 
CCN(CCCc1ccccc1)CCCc1ccccc1 |  | -2.35% [at 53 µM] (inactive)
CCCCS(=O)(=O)N[C@@H](Cc1ccc(OCCCCC2CCNCC2)cc1)C(=O)O |  | 0.521% [at 53 µM] (inactive)
CCCC(=O)Nc1ccc(O)c(C(C)=O)c1 |  | 1.18% [at 53 µM] (inactive)
NC(=O)C1(N2CCCCC2)CCN(CCCC(=O)c2ccc(F)cc2)CC1 |  | 0.677% [at 53 µM] (inactive)
C=C(C)C1CC=C(C)C(OC(C)=O)C1 (centres undefined) | inactive | 
CCOc1ccc2nc(S(N)(=O)=O)sc2c1 |  | 20% [at 53 µM] (inactive)
O=CCCCC=O | inactive | 
COc1ccc(COC(C)=O)cc1 | inactive | 

Structure (SMILES) | Potency | activity change, negative = inhibition
CCCOc1ccc(S(=O)(=O)N2CCN(CC)CC2)cc1-c1nc2c(CC)n(Cc3ccccn3)nc2c(=O)[nH]1 |  | -0.576% (inactive)
COCCOCCOCCOC |  | 0% (inactive)
OCCSc1ccccc1 |  | 0.458% (inactive)
CC(O)C#CC(C)O (centres undefined) |  | -3.76% (inactive)
CO[C@H]1C=CO[C@@]2(C)Oc3c(C)c(O)c4c(O)c(c(/C=N/N5CCN(C)CC5)c(O)c4c3C2=O)NC(=O)/C(C)=C\C=C[C@H](C)[C@H](O)[C@@H](C)[C@@H](O)[C@@H](C)[C@H](OC(C)=O)[C@@H]1C | inactive | 
Cc1cc(NC(=O)C2=C(O)c3ccccc3S(=O)(=O)N2C)no1 |  | 0.539% [at 53 µM] (inactive)
Nc1c(I)cc(I)c(C(=O)N(CCC(=O)O)c2ccccc2)c1I |  | -1.1% [at 53 µM] (inactive)
O=C(c1ccccc1)c1ccc(O)cc1 |  | 2.57% (inactive)
COc1ccc(Nc2ccccc2)c(C)c1 | inactive | 
C[C@]12CCC(=O)C=C1CC[C@H]1[C@@H]3CC[C@](O)(C(=O)CO)[C@@]3(C)C[C@H](O)[C@@]12F |  | -0.334% [at 53 µM] (inactive)
CC(C)Cn1cnc2c1c(=O)n(C)c(=O)n2C |  | 1.17% [at 53 µM] (inactive)
CCCCC(CC)COP(=O)(O)OCC(CC)CCCC (centres undefined) | inactive | 
O=C(O)[C@H](O)[C@@H](O)[C@H](O)[C@H](O)CO | inactive | 
COc1cc(C=O)ccc1OC(=O)C(C)C |  | -0.431% (inactive)
O=c1[nH]c(=O)c2cn[nH]c2[nH]1 |  | -2.69% (inactive)
CN1C[C@H](C(=O)N[C@]2(C)O[C@@]3(O)[C@@H]4CCCN4C(=O)[C@H](Cc4ccccc4)N3C2=O)C[C@@H]2c3cccc4[nH]cc(c34)C[C@H]21 |  | 8.9% [at 53 µM] (inactive)
OC[C@]1(O)OC[C@@H](O)[C@H](O)[C@@H]1O | inactive | 
O=C(O)P(=O)(O)O |  | 1.46% [at 53 µM] (inactive)
c1ccc2c(c1)CCc1ccccc1N2 | inactive | 
CC1(C)C(=O)N(Cl)C(=O)N1Cl | inactive | 
